Laboratory results taken from PubChem BioAssay (NCATS).
“And” between values parts separate entries of the source, which are not always exact repeats. Equal entries are not always repeated. Records with an inconclusive call do not appear. Values without a mark were called inactive. The source made the active and inactive calls. Calls come from the whole dose curve; as a rule, active = well fitted activation curve with a large enough effect in the signal ratio (not every such curve was filed as active); inconclusive = small, poorly fitted or top-dose-only effect, or a change in a side signal; inactive = flat fitted curve, though single readings scatter; the % refers to the signal ratio.

Assay: qHTS assay for small molecule activators of the p53 signaling pathway (AID 651743); for activation: series mostly up to about 92 µM; % of control where 0% means no effect
Conditions: HCT-116 p53RE-bla, beta-lactamase FRET ratio, 16 h; activation: hits give high values
From the text: National Center for Advancing Translational Sciences [NCATS] NIH Chemical Genomics Center [NCGC] U.S. Environmental Protection Agency [EPA] National Institutes of Environmental Health Sciences [NIEHS] National Toxicology Program [NTP] Assay Overview: p53, a tumor suppressor protein, is activated following cellular insult, including DNA damage and other cellular stresses. The activation of p53 regulates cell fate by inducing DNA repair, cell cycle arrest, apoptosis, or cellular senescence. The activation of p53, therefore, is a good indicator of DNA damage and other cellular stresses. The CellSensor p53RE-bla HCT-116 cell line (Invitrogen) contains a stably integrated beta-lactamase reporter gene under control of the p53 response elements. The activation of the report gene under culture conditions can be detected by fluorescence intensity. This cell line can be used to screen chemicals in a 1536-well plate format and to identify agonists that activate p53 signaling pathway.
Assay Protocol Summary: The p53RE-bla cells were dispensed at 4,000 cells/5 ul/well in 1536-well black wall/clear bottom plates using a Multidrop dispenser. After the assay plates were incubated at a 37 C/5% CO2 incubator for 5 hours, 23 nL of compounds dissolved in DMSO, positive controls or DMSO only was transferred to the assay plate by a pin tool. The plates were incubated at 37 C for 16 hours. After 1 uL of LiveBLAzer B/G FRET substrate was added using a Flying Reagent Dispenser, the plates were incubated at room temperature for 2 hours, and fluorescence intensity was measured by an Envision plate reader.
Potency is the fitted concentration of half-maximal effect.

| SMILES | activation | Potency |
| --- | --- | --- |
| CNCC(O)c1ccc(O)cc1 (configuration not stated) | -2.83% |  |
| CC(=O)Oc1ccccc1C(=O)Nc1ncc([N+](=O)[O-])s1 |  | 12.6 µM (active) |
| C[C@H]1O[C@@H](O[C@H]2[C@@H](O)C[C@H](O[C@H]3[C@@H](O)C[C@H](O[C@H]4CC[C@@]5(C)[C@H](CC[C@@H]6[C@@H]5CC[C@]5(C)[C@@H](C7=CC(=O)OC7)CC[C@]65O)C4)O[C@@H]3C)O[C@@H]2C)C[C@H](O)[C@@H]1O | -10.8% |  |
| C[C@]12C/C(=C/O)C(=O)C[C@@H]1CC[C@@H]1[C@@H]2CC[C@@]2(C)[C@H]1CC[C@]2(C)O | 23.1% |  |
| O=c1[nH]cc(F)c(=O)[nH]1 |  | 3.98 µM (active) |
| OCCOc1ccccc1 | -4.8% and -3.64% |  |
| Nc1ccncc1 | 2.37% |  |
| Oc1ccc(Cl)cc1Cc1ccccc1 | -3.88% and -4.49% |  |
| NCC(O)c1ccc(O)cc1 (configuration not stated) | -5.43% |  |
| CCOP(=S)(OCC)Oc1cc(C)nc(C(C)C)n1 | -0.592% and 3.54% |  |
| CCCC(C)(COC(N)=O)COC(=O)NC(C)C (configuration not stated) | 1.85% and -3% |  |
| c1ccc2c(c1)Nc1ccccc1S2 | 4.3% and -2.32% |  |
| N[C@@H](Cc1ccc(N(CCCl)CCCl)cc1)C(=O)O |  | 39.8 µM (active) and 25.1 µM (active) |
| CC(C)(C)CC(C)(C)c1ccc(O)cc1 | 1.12% |  |
| C[C@]12CCC(=O)C(O)=C1CC[C@@H]1[C@@H]2CC[C@]2(C)C(=O)CC[C@@H]12 | -6.6% |  |
| Oc1ccccc1-c1ccccc1 | -2.94% and -3.63% and -0.39% |  |
| Oc1cccc2cccnc12 | -0.845% and 2.31% |  |
